High-throughput results from PubChem BioAssay.
Shown are actives, neighbours in structure and some others; about 3% of the full set was active somewhere.
SENP8 block-1: SENP8 (human) protease inhibition. Q96LD8. recombinant SENP8, Nedd8 substrate fluorescence. inhibition, % at 20 µM. 360,000 tested, 0.64% active. AID 602440; in the data active means inhibition mostly above about 40%, no sharp cut-off; inactive means mostly below about 27%
Target sequence (Q96LD8 whole entry, looked up): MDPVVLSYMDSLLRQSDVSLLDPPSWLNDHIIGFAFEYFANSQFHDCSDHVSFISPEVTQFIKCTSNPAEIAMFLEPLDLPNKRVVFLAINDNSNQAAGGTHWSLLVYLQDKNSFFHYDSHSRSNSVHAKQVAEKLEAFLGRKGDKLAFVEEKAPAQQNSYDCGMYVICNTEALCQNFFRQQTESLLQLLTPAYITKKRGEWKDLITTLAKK
C8 TRAIL sens: sensitizes caspase-8 expressing cells to TRAIL; NB7+C8 cells + TRAIL, ATPlite viability luminescence; inhibition (viability loss, TRAIL sensitization), % at 10 µM; 360,000 tested, 1% active; AID 624354;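 active means compounds causing at least 50% loss of cell viability in the single-dose screen, relative to plate controls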
PPC-1+TRAIL kill: PPC-1 cancer cell killing with TRAIL present; 220,000 tested, 0.41% active; AID 1443; PPC-1 cells + TRAIL, ATPLite viability luminescence; cell killing (% activity), % at 4 µM or 5 µM;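 active means cell killing above 50% in the first pass at 4 µM, then a duplicate retest at 5 µM averaging 50% or more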;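 further: plate controls were cells with TRAIL plus DMSO for no effect and medium-only wells lacking cells for full effect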
SENP7 inh: blocks the human protease SENP7; inhibition, % at 5 µM; recombinant SENP7, Z-RLRGG-aminoluciferin luminescence, 40 min; Q9BQF6; 330,000 tested, 1.5% active;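 active means inhibition above about 50% at the single test dose, limit read from the data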;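 further: plate controls were DMSO with enzyme for no effect and no enzyme buffer wells for full effect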
SENP6 block: blocks the human protease SENP6; Q9GZR1; Recombinant SENP6 catalytic domain, aminoluciferin luminescence; inhibition, % at 10 µM; 330,000 tested, 1.8% active; AID 2599;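 active means inhibition above about 50% at the single tested dose, limit read from the data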;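 further: plate controls were DMSO wells with enzyme for no effect and DMSO wells lacking enzyme for full effect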
Target sequence (Q9GZR1 628-1112 limits assumed): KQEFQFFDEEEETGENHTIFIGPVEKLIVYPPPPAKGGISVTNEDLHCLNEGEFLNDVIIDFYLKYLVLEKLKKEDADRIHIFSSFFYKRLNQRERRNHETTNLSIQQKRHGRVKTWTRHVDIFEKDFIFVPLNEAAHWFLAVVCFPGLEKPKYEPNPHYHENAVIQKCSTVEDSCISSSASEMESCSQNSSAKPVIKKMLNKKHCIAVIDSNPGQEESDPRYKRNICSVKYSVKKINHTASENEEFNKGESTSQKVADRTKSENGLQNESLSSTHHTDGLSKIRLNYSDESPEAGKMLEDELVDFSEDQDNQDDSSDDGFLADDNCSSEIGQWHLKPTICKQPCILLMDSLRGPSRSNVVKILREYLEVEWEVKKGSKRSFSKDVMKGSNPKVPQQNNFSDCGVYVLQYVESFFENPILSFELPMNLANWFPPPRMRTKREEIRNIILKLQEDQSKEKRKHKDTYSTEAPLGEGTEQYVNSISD
SENP8 block-2: SENP8 protease inhibition. purified SENP8, Z-RLRGG-aminoluciferin cleavage, luminescence. inhibition, % at 10 µM. 330,000 tested, 1.2% active. AID 2540; in the data active means inhibition above about 50%
An asterisk follows results filed as active; nt = not tested or not shown.

SMILES | SENP8 block-1 | C8 TRAIL sens | PPC-1+TRAIL kill | SENP7 inh | SENP6 block | SENP8 block-2
O=C(CCN1C(=O)/C(=C\C=C\c2ccccc2)SC1=S)Nc1ccc(C(=O)O)cc1 | 16.1 | 26.1 | nt | 17.6 | 59.4* | 59.9*
CC(C)c1ccc(NC(=O)CSc2ncccc2C(=O)Oc2cccc([N+](=O)[O-])c2)cc1 | 21.2 | 66.7* | 28.5 | 8.7 | -31.0 | -6.7
O=C(O)c1ccc(N/N=C/C2=Cc3ccccc3OC2)cc1 | -231.1 | -16.3 | 13.4 | 98.9* | 100.6* | 98.0*
CCCCC[n+]1ccn(C2=C([O-])c3ccccc3C(=O)/C2=N\S(=O)(=O)c2ccc(Cl)cc2)c1 | 71.4* | 45.5 | 24.6 | 18.8 | 47.5 | 19.1
COc1ccc(OC)c(NC(=O)c2csc(Cl)c2OC)c1 | -19.9 | 16.7 | nt | 1.0 | -3.8 | -7.6
O=C(CNc1ccccc1Cl)N/N=C1\CCCc2ccccc21 | 9.5 | -2.1 | -37.8 | -3.4 | -10.9 | -13.8
COc1ccc(C)cc1Nc1n[n+](-c2ccccc2)c(-c2ccc(NC(C)=O)cc2)s1 | -7.9 | -5.6 | nt | 5.8 | -17.7 | -6.2
Cc1cc(Cl)n2ncc(-c3ccccc3)c2n1 | -33.0 | 91.0* | 21.8 | 1.0 | -2.9 | -7.6
COc1cc(/C=C2\C(=O)N(c3ccccc3)N=C2C)ccc1Oc1ccc([N+](=O)[O-])cc1[N+](=O)[O-] | 57.6* | 9.9 | -2.9 | nt | nt | nt
CCCN(CC(=O)Nc1ccccc1C)C(=O)C1CC(=O)N(c2ccc(CC)cc2)C1 (stereo not given) | 14.8 | 2.1 | nt | 5.5 | -8.9 | -10.1
CC(=O)Oc1ccccc1C(=O)C=Cc1cccc([N+](=O)[O-])c1 | 1.7 | 64.8* | nt | nt | nt | nt
COc1ccc2nc(C)cc(Nc3ccc(N4CCN(C)CC4)cc3)c2c1 | 23.1 | 48.8* | nt | 2.4 | 5.3 | 7.0
O=C(CCl)N1N=C(c2ccco2)CC1c1cccs1 (stereo not given) | 9.4 | 91.8* | 4.7 | nt | nt | nt
COC(=O)c1ccccc1S(=O)(=O)N1CCC(C(=O)NC2CCCCC2C)CC1 (stereo not given) | 5.8 | 10.6 | nt | -2.4 | 13.3 | 1.5
COc1cc2ccccc2cc1C(=O)Nc1sc2c(c1C(N)=O)CCN(C(C)C)C2 | -383.0 | 82.7* | nt | -6.9 | 4.8 | -3.6
CC(=O)Nc1ccc(NC(=O)/C=C/c2ccc3c(c2)OCO3)cc1 | 11.5 | 3.3 | 0.0 | 7.4 | -17.0 | -0.8
NC(CCc1ccccc1)c1csc(NC(=O)Nc2ccccc2Oc2ccccc2)n1 (stereo not given) | 22.6 | 87.4* | nt | nt | nt | nt
N/C(=N\OC(=O)c1cccc(Br)c1)c1ccccn1 | 2.9 | 76.9* | nt | 98.4* | 96.0* | 86.5*
Cc1cc2c(cc1C)-n1nnnc1C(N1CCN(c3ncccc3C#N)CC1)C(=O)N2 (stereo not given) | -165.9 | 7.6 | nt | nt | nt | nt
O=C(Nc1nc2cc3c(cc2s1)OCCO3)c1cccs1 | -384.7 | 63.3* | 20.9 | 97.8* | 96.1* | 94.1*
CCOc1ccc(/C=C/C(=O)Nc2cccc(C(C)=O)c2)cc1 | -8.0 | 54.5* | 20.7 | 37.4 | 19.9 | 11.1
CC1=C(C(=O)N2CCOCC2)CC(CC(=O)NC2CCCCC2)C(=O)N1CCCN1CCCC1=O (stereo not given) | 8.9 | -5.1 | nt | nt | nt | nt
Cc1[nH]n(-c2ccccc2)c(=O)c1/C=N/c1ccccn1 | 40.9* | 11.2 | 6.3 | 0.7 | -9.6 | 1.1
COc1ccc(NC(=O)c2cc(C3CCCCN3C(=O)c3ccc4c(c3)CCO4)on2)c(C)c1 (stereo not given) | 10.3 | 13.7 | nt | nt | nt | nt
CCc1cc2c(CN3CCN(CCO)CC3)cc(=O)oc2cc1O | -251.9 | -18.1 | 52.0* | 5.7 | -10.8 | -4.4
SMILES | SENP8 block-1 | C8 TRAIL sens | PPC-1+TRAIL kill | SENP7 inh | SENP6 block | SENP8 block-2
CN(C)c1ccc(Cc2ccc(N(C)C)cc2)cc1 | 29.8* | -18.3 | nt | nt | nt | nt
FC(F)(F)c1cccc(CC2CN(Cc3ccccc3)Cc3ccccc3N2c2cc(Cl)cc(Cl)c2)c1 (stereo not given) | 3.5 | 60.3* | nt | nt | nt | nt
COc1ccccc1Nc1nnc(C)c(=O)[nH]1 | 8.7 | -8.7 | 8.0 | 2.2 | -17.1 | -11.0
CCn1c(CC(=O)Nc2ccccc2F)nnc1SCC(=O)Nc1nncs1 | 2.5 | 0.8 | nt | 0.8 | 22.3 | 6.8
O=C(NNS(=O)(=O)c1ccccc1)Nc1ccc(F)cc1 | -8.1 | -17.5 | nt | -2.2 | -6.0 | -0.2
CCc1noc(C)c1C(=O)Nc1nc2ccc(S(C)(=O)=O)cc2s1 | -261.9 | 19.7 | nt | 24.6 | 40.6 | 4.2
C[C@H](NC(=O)c1ncn2c1c(=O)[nH]c1ccc(Br)cc12)c1ccccc1 | -180.8 | 91.0* | nt | nt | nt | nt
Cc1cccc2c1NC(=O)C21OCC(CO)([N+](=O)[O-])CO1 (stereo not given) | 16.3 | 9.9 | nt | 2.6 | 2.8 | 7.2
CC(=O)Oc1ccc(/C=N\NC(=O)c2cc3c(ccc4ccccc43)o2)cc1 | -299.5 | 63.8* | nt | -3.7 | 7.7 | 9.8
O=C(Nc1nc2cc3c(cc2s1)OCCO3)c1cccc(N2C(=O)CCC2=O)c1 | -347.6 | -5.4 | 66.6* | 5.0 | 8.6 | 2.0
CC1CCN(c2nc3ccc(C(=O)O)cc3s2)CC1 | 21.0 | 16.8 | 14.8 | 96.2* | 97.4* | 97.1*
Cc1c(C(=O)c2ccc(F)cc2F)c2ccccn2c1CCc1ccccn1 | 36.3 | -15.3 | nt | nt | nt | nt
COc1ccc(/C=N/Nc2cc(C)nc3ccc(OC)cc23)c(OC)c1 | -283.5 | 89.3* | nt | -4.0 | 2.0 | -12.7
C(=Nc1cccc2c(N=Cc3ccco3)cccc12)c1ccco1 | -395.5 | -2.9 | -9.1 | 29.7 | 85.8* | 71.6*
O=C(Nc1cccc(Br)c1)c1ccc(OC2CSC2)cc1 | nt | nt | 2.0 | 96.4* | 91.9* | 89.9*
COC(=O)C1(C(=O)OC)C[C@H](c2ccc(OC)cc2)N(Cc2ccccc2OC)[C@@H]1c1ccc(OC)cc1 | 26.9 | 8.0 | nt | nt | nt | nt
Cc1ccc(Nc2n[nH]c(C)c2[N+](=O)[O-])cc1 | 24.7 | -5.1 | 32.9 | -2.7 | -6.6 | -10.7
Cc1cc(C)nc(N/N=C/c2cccc([N+](=O)[O-])c2)n1 | 19.9 | 2.0 | 1.6 | 0.4 | -8.3 | 4.9
CCCc1cc(=O)oc2c3c(c4c(c12)OC(C)(C)C=C4)OC(C)C(C)C3O (stereo not given) | -39.2 | 78.3* | -18.0 | 6.6 | -8.9 | -1.3
CCCCN1C(=O)C(CC(=O)NC2CCCCC2)CC(C(=O)N(C(C)C)C(C)C)=C1C (stereo not given) | 7.6 | -7.4 | nt | nt | nt | nt
O=C(O)c1ccc(NC2=C(N3CCOCC3)C(=O)c3ccccc3C2=O)cc1 | 53.4* | 13.0 | 26.7 | 3.3 | 42.7 | 11.7
CN(C)c1ccc(CNc2nc3ccccc3s2)cc1 | nt | nt | nt | 95.2* | 81.7* | 53.6*
